# Assay results as given in PubChem BioAssay (NCATS).
# A number with no mark means an inactive call. Records with an inconclusive call do not appear. Active and inactive are the calls of the source. Calls follow the shape of the dose curve; as a rule, active = well fitted curve in the direction sought with a large enough effect; inconclusive = small, poorly fitted or top-dose-only effect, or another doubt; inactive = no such curve, though single readings can be large; an effect the other way counts as inactive or inconclusive.
# Tested on: not listed separately
# Assay: Cellular Toxicity (caspase-3) N2a (AID 665);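 also: compound exposure lasted 16 h at 37 °C before readout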; also: potency is read from the fitted curve at half-maximal effect
# Conditions: N2a cells, luminescence; Potency: caspase-3 activation; series mostly up to 92.2 µM; caspase-3 activation: at the top concentration
# How it was run: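 Caspase-3/7 activation, measured as increased luminescence from aminoluciferin release, is quantified in mouse N2a cells exposed to compounds for 16 h. Values are normalized to DMSO and 10 uM staurosporine, with AC50 derived by Hill modelling.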
Structure (SMILES),caspase-3 activation [%],Potency
O=c1c(O)c(-c2ccc(O)cc2)oc2cc(O)cc(O)c12,-4.98,
O=C1NC(=O)C(c2ccccc2)(c2ccccc2)N1,-0.551,
O=C(O)c1cc(O)c2c(c1)C(=O)c1cccc(O)c1C2=O,-13.4,
O=c1[nH]cnc2c1ncn2[C@H]1CC[C@@H](CO)O1,-2.59,
CCCNC(=O)NS(=O)(=O)c1ccc(Cl)cc1,6.28,
O=c1c(-c2ccc(O)cc2)coc2cc(O)ccc12,-17.4,
CC1=C(/C=C/C(C)=C/C=C/C(C)=C/C(=O)Nc2ccc(O)cc2)C(C)(C)CCC1,,31.6 µM (active)
CCn1cc(C(=O)O)c(=O)c2ccc(C)nc21,-2.69,
CCCCC1C(=O)N(c2ccccc2)N(c2ccccc2)C1=O,-4.3,
O=c1cc(-c2ccc(O)cc2)oc2cc(O)cc(O)c12,-11,
CC(=O)O[C@]1(C(C)=O)CC[C@H]2[C@@H]3C=C(Cl)C4=CC(=O)[C@@H]5C[C@@H]5[C@]4(C)[C@H]3CC[C@@]21C,0.575,
CN(C)CCC(c1ccccc1)c1ccccn1 (stereo not given),-1.16,
O=C(O)Cc1cccc2ccccc12,-2.55,
CC(=O)c1ccc(S(=O)(=O)NC(=O)NC2CCCCC2)cc1,-3.47,

# Tested on: not listed separately
# Assay: Cellular Toxicity (caspase-3) NIH 3T3 (AID 666);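 also: caspase signal read after 16 h compound exposure; 0% = DMSO basal and 100% = 100 µM tamoxifen stimulation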
# Conditions: NIH 3T3 caspase-3 activation, apoptosis/toxicity, 0% DMSO, 100% is 100 µM tamoxifen; series mostly up to 92.2 µM; caspase-3 activation: at the top concentration
# How it was run: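 Cells were plated at 1000 per well and incubated 5 hr at 37°C, then compound was added for 16 hr. Caspase-Glo 3/7 reagent followed for 20 min at room temperature before luminescence was read.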
row,Structure (SMILES),caspase-3 activation [%]
1,O=c1c(O)c(-c2ccc(O)cc2)oc2cc(O)cc(O)c12,-20.9
2,O=C1NC(=O)C(c2ccccc2)(c2ccccc2)N1,-5.84
3,O=C(O)c1cc(O)c2c(c1)C(=O)c1cccc(O)c1C2=O,-18.8
4,O=c1[nH]cnc2c1ncn2[C@H]1CC[C@@H](CO)O1,-3.98
5,CCCNC(=O)NS(=O)(=O)c1ccc(Cl)cc1,-3.37
6,O=c1c(-c2ccc(O)cc2)coc2cc(O)ccc12,-27.3
7,CC1=C(/C=C/C(C)=C/C=C/C(C)=C/C(=O)Nc2ccc(O)cc2)C(C)(C)CCC1,26.1
8,CC/C(=C(\c1ccccc1)c1ccc(OCCN(C)C)cc1)c1ccccc1,9.45
9,CCn1cc(C(=O)O)c(=O)c2ccc(C)nc21,2.41
10,CCCCC1C(=O)N(c2ccccc2)N(c2ccccc2)C1=O,-4.65
11,O=c1cc(-c2ccc(O)cc2)oc2cc(O)cc(O)c12,-25.8
12,CC(=O)O[C@]1(C(C)=O)CC[C@H]2[C@@H]3C=C(Cl)C4=CC(=O)[C@@H]5C[C@@H]5[C@]4(C)[C@H]3CC[C@@]21C,4.35
13,CN(C)CCC(c1ccccc1)c1ccccn1 (stereo not given),0.845
14,O=C(O)Cc1cccc2ccccc12,-6.4
15,CC(=O)c1ccc(S(=O)(=O)NC(=O)NC2CCCCC2)cc1,0.716

# Tested on: not listed separately
# Assay: Cellular Toxicity (caspase-3) Renal Proximal Tubule (AID 667);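 also: cells exposed to compound for 16 hours at 37 °C before detection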; also: potency is read from the fitted curve at half-maximal effect;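 as to caspase-3 activation: 0% = DMSO basal and 100% = 10 µM staurosporine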
# Conditions: renal proximal tubule cells, primary cells freshly taken from rat; Potency: caspase-3 activation; series mostly up to 91.7 µM; caspase-3 activation: at the top concentration
# How it was run: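 In qHTS format, rat primary proximal tubule cells seeded at 1000 per well are exposed to compounds for 16 hours at 37 °C. An increase in Caspase-Glo 3/7 luminescence indicates caspase activation.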
Structure (SMILES),caspase-3 activation [%],Potency
O=c1c(O)c(-c2ccc(O)cc2)oc2cc(O)cc(O)c12,2.03,
O=C1NC(=O)C(c2ccccc2)(c2ccccc2)N1,0.318,
O=C(O)c1cc(O)c2c(c1)C(=O)c1cccc(O)c1C2=O,-10.2,
O=c1[nH]cnc2c1ncn2[C@H]1CC[C@@H](CO)O1,5.48,
CCCNC(=O)NS(=O)(=O)c1ccc(Cl)cc1,-1.32,
O=c1c(-c2ccc(O)cc2)coc2cc(O)ccc12,-21.2,
CC1=C(/C=C/C(C)=C/C=C/C(C)=C/C(=O)Nc2ccc(O)cc2)C(C)(C)CCC1,,31.6 µM (active)
CCn1cc(C(=O)O)c(=O)c2ccc(C)nc21,3.8,
CCCCC1C(=O)N(c2ccccc2)N(c2ccccc2)C1=O,4.89,
O=c1cc(-c2ccc(O)cc2)oc2cc(O)cc(O)c12,-9.76,
CC(=O)O[C@]1(C(C)=O)CC[C@H]2[C@@H]3C=C(Cl)C4=CC(=O)[C@@H]5C[C@@H]5[C@]4(C)[C@H]3CC[C@@]21C,2.86,
CN(C)CCC(c1ccccc1)c1ccccn1 (stereo not given),2.21,
O=C(O)Cc1cccc2ccccc12,1.36,
CC(=O)c1ccc(S(=O)(=O)NC(=O)NC2CCCCC2)cc1,0.521,

# Biological target: Guanine nucleotide-binding protein G(i) subunit alpha-1 (Homo sapiens) (UniProt P63096)
# Sequence (P63096 whole entry, looked up): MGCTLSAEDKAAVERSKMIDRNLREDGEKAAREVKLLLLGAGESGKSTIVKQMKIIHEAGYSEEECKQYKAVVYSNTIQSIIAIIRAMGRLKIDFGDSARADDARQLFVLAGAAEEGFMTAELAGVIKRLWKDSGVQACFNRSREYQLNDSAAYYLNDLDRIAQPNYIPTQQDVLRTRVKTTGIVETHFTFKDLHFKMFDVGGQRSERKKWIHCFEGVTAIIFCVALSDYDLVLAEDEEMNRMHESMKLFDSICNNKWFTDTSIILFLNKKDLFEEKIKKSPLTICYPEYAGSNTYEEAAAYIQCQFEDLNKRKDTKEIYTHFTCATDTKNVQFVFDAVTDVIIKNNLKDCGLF
# Assay: qHTS Assay for Inhibitors of RGS12 GoLoco Motif Activity (Green Fluorophore) (AID 879);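 also: 0% = labeled peptide with Gαi1 and full inhibition = labeled peptide alone without protein; negative values mean loss of peptide binding seen as reduced polarization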
# Conditions: Galphai1/FITC-RGS12 GoLoco peptide, fluorescence polarization; series mostly up to 57.1 µM; activity, negative = inhibition: at the top concentration
# How it was run: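 A drop in FITC polarization marked displacement of the FITC-tagged RGS12 GoLoco peptide (10 nM) from Gαi1 (50 nM). Compounds were incubated 10 min at room temperature in Tris pH 7.5 buffer containing 150 mM NaCl, 0.1 mM GDP and 0.05% NP40; unlabeled peptide titration served as control.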
row,Structure (SMILES),"activity, negative = inhibition [%]"
1,COc1ccc(Cc2nccc3cc(OC)c(OC)cc23)cc1OC,-9.95
2,COc1cccc(-c2cc(=O)c3ccccc3o2)c1N,-11.8
3,NCCS,-5.9
4,O=C1NC(=O)C(c2ccccc2)(c2ccccc2)N1,-12.8
5,CCCNC(=O)NS(=O)(=O)c1ccc(Cl)cc1,-1.84
6,NC(N)=Nc1nc(CSCC/C(N)=N/S(N)(=O)=O)cs1,-16
7,C[N+](C)(C)CC(=O)O,1.77
8,CC(C)(C)c1ccc(C(O)CCCN2CCC(C(O)(c3ccccc3)c3ccccc3)CC2)cc1 (stereo not given),-3.28
9,CC(C)OC(=O)C(C)(C)Oc1ccc(C(=O)c2ccc(Cl)cc2)cc1,-18.5
10,O=c1c(-c2ccc(O)cc2)coc2cc(O)ccc12,2.67
11,CC1=C(/C=C/C(C)=C/C=C/C(C)=C/C(=O)Nc2ccc(O)cc2)C(C)(C)CCC1,-22.4
12,CC/C(=C(\c1ccccc1)c1ccc(OCCN(C)C)cc1)c1ccccc1,8.95
13,CCCCC1C(=O)N(c2ccccc2)N(c2ccccc2)C1=O,-10.3
14,CC(=O)CCCCn1c(=O)c2c(ncn2C)n(C)c1=O,-14.5
15,CC(=O)N[C@@H](CS)C(=O)O,-1.66
16,CC(=O)c1ccc(S(=O)(=O)NC(=O)NC2CCCCC2)cc1,-11.5
17,CCN(CC)C(=O)c1ccc(O)c(OC)c1,-4.89
